From PubChem BioAssay (EPA / NIEHS)
“And” between values parts separate entries of the source, which are not always exact repeats. Identical values can stand only once. Records with an inconclusive call do not appear. A structure can be active in one record and inactive in another. The source made the active and inactive calls. Rule for the calls, unless noted: active = hit-call score of the fitted dose curve at least 0.9, where 1 is the maximum; inactive = score below 0.9.

Tests used:
[1] = CCTE_Shafer_MEA_dev_LDH: CCTE's Lactate Dehydrogenase Assay for Cytotoxicity in the Neural Network Formation Assay, Shafer Lab (AID 2284068; active = hit-call score of the fitted dose curve at least 0.9, where 1 is the maximum;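 note: exposure for twelve days from plating with re-dosing on DIV 5 and 9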)
Outline: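 Developing rat cortical networks on MEA plates are exposed to compound for 12 days from plating. LDH activity is measured spectrophotometrically, with DMSO as baseline.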

[2] = CCTE_Shafer_MEA_dev_AB: CCTE's Alamar Blue Assay for Cytotoxicity in the Neural Network Formation Assay, Shafer Lab (AID 2284083; active = hit-call score of the fitted dose curve at least 0.9, where 1 is the maximum;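 note: resazurin reduction fluorescence as viability of cultured neurons; twelve days of exposure from plating with re-dosing on DIV 5 and 9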)
Outline: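 Cytotoxicity companion to the developmental MEA: primary rat cortical neurons, 12-day exposure starting day 0, compound refreshed DIV 5 and 9; resazurin fluorescence, fitted against DMSO vehicle.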

[3] = CCTE_Shafer_MEA_dev_mutual_information_norm: CCTE's Neural Network Formation Assay for Mutual Information Normalization, Shafer Lab (AID 2284091);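 for AC50: mutual information between electrodes summarised as area under curve across four recording days; potency is for a decrease in mutual information relative to DMSO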
Outline: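 Rat cortical cultures, 48-well MEA, continuous exposure DIV 0–12 with full media/compound change DIV 5 and 9. Readout: inter-electrode mutual information, AxIS adaptive spike detection; AUC across DIV 5/7/9/12 recordings; DMSO baseline, negative fitting direction.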

[4] = CCTE_Shafer_MEA_dev_correlation_coefficient_mean: CCTE's Neural Network Formation Assay for Mean Correlation Coefficient, Shafer Lab (AID 2284093);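 for AC50: well mean pairwise spike train correlation integrated as AUC over recording days 5 to 12; potency fitted for loss of correlation relative to DMSO vehicle wells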
Outline: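 Extracellular firing from rat cortical networks on 48-well MEAs, DMSO-referenced, negative fitting direction. Compound present from plating to DIV12; mean pairwise correlation per well integrated over DIV5–12 recordings by trapezoidal AUC.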

[5] = UKN2_HCS_IMR90_neural_migration: University of Konstanz (UKN) Leist Lab Neural Crest Cell Migration Assay in human induced IMR90 Pluripotent Stem Cells (UKN2) (AID 2284204); conditions: actives raise or lower the signal
Outline: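 iPSC-derived IMR90 neural crest cells on PLO/laminin/fibronectin were seeded around silicone stoppers; after stopper removal, migration in N2-S medium with EGF and FGF ran 24 h before 24 h chemical exposure. Calcein-AM/Hoechst high-content imaging; bidirectional fit versus DMSO.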

[6] = IUF_NPC1b_proliferation_BrdU_72hr: Leibniz Research Institute for Environmental Medicine (IUF) 72-hour Neural Progenitor Cell Bromodeoxyuridine (BrdU) Proliferation Assay (NPC1b) (AID 2284207)
Outline: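 hNPC spheres (primary, GW 16-19 fetal cortex), single sphere/well, EGF+FGF medium; 72 h compound, no renewal; BrdU pulse last 16 h; luminescent ELISA; activity vs DMSO baseline; growth-factor withdrawal as positive control.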

[7] = IUF_NPC1a_proliferation_area_72hr: Leibniz Research Institute for Environmental Medicine (IUF) 72-hour Neural Progenitor Cell Proliferation Area Assay (NPC1a) (AID 2284208)
Outline: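 Single 0.25–0.35 mm human fetal neural progenitor spheres in proliferation medium with EGF and FGF, exposed 72 h from plating without renewal at 37C, pH 7.2-7.6. Sphere area growth measured by automated phase-contrast imaging, relative to DMSO.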

[8] = IUF_NPC1_viability_72hr: Viability Assessment at 72 hours in the Leibniz Research Institute for Environmental Medicine (IUF) Neural Progenitor Cell Proliferation Assay (NPC1) (AID 2284209)
Outline: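 Each well receives one 0.3 mm progenitor sphere from fetal brain cortex; test chemical is added at plating and left three days. Viability comes from alamar blue fluorescence, multiplexed with LDH and BrdU readouts in the same well.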

[9] = CCTE_Mundy_HCI_Cortical_Synap_Neur_Matur_NeuriteSpotCountPerNeuriteLength: CCTE's Synaptogenesis and Neurite Maturation Assay in rat cortical cells for Neurite Spot Count per Neurite Length, Mundy Lab (AID 2284210)
Outline: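 Rat primary cortical cultures, glia arrested with AraC at DIV 5, were dosed with media change at DIV 7 and fixed at DIV 12. Synaptophysin puncta per MAP2-labelled neurite length were quantified by high-content imaging versus DMSO.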

[10] = CCTE_Mundy_HCI_Cortical_Synap_Neur_Matur_BPCount: CCTE's Synaptogenesis and Neurite Maturation Assay in rat cortical cells for Branch Point Count, Mundy Lab (AID 2284211)
Outline: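 Branch point number is quantified by automated imaging of fluorescently labelled neurites and synapses in rat primary cortical neurons exposed from DIV 7 to DIV 12. Activity is analysed relative to DMSO negative control.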

[11] = CCTE_Mundy_HCI_Cortical_NOG_NeuriteLength: CCTE's Neurite Outgrowth Assay in rat cortical cells for Neurite Length, Mundy Lab (AID 2284213);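 for AC50: neurites imaged about 48 to 50 h after chemical exposure began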
Outline: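 Neurite length was read by high-content imaging of βIII-tubulin-labelled neurites in rat primary cortical cultures. Activity was fitted relative to DMSO.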

[12] = CCTE_Mundy_HCI_Cortical_Synap_Neur_Matur_NeuriteSpotCountPerNeuron: CCTE's Synaptogenesis and Neurite Maturation Assay in rat cortical cells for Neurite Spot Count per Neuron Count, Mundy Lab (AID 2284215)
Outline: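 Rat primary cortical cultures given AraC at DIV 5, dosed from DIV 7 to DIV 12 with media change. Fixed, stained for MAP2, synaptophysin and Hoechst; neurite-associated synaptophysin puncta per neuron quantified by high-content imaging versus DMSO.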

[13] = TAMU_PeakParms_SingleDonor1434_Chronotropy: Texas A&M University (TAMU) 1.5-hr Human Induced Pluripotent Stem Cell (iPSC)-derived Cardiomyocytes Calcium (Ca+2) Flux Assay for Cardiotoxicity: Chronotropy (changes in peak frequency) (AID 2284217); conditions: actives raise or lower the signal
Outline: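 Using fluorescent Ca2+ flux, average beats per second are measured in human iPSC-derived cardiomyocytes treated 90 min (0.5% DMSO vehicle, 0.2–100 uM). Non-beating data points are removed; activity is modeled in both directions relative to DMSO controls.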

[14] = CCTE_Mundy_HCI_hN2_NOG_NeuriteCount: CCTE's Neurite Outgrowth Assay in human hN2 cells for Neurite Count, Mundy Lab (AID 2284219; active = hit-call score of the fitted dose curve at least 0.9, where 1 is the maximum)
Outline: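 In this morphology assay, hNP1-derived neurons received test chemical 2 h post-plating and were fixed two days later in warm paraformaldehyde/sucrose containing Hoechst 33342. Neurites, labelled by rabbit anti-βIII-tubulin (1:800) and Alexa Fluor-488 (1:500), were counted automatically.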

[15] = UKN5_HCS_SBAD2_cell_viability: Viability Assessment in the University of Konstanz (UKN) Leist Lab Neurite Outgrowth Assay in human iPSC-derived immature Dorsal Root Ganglia Neurons (UKN5) (AID 2284056)
Outline: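 iPSC-derived immature peripheral neurons (SBAD2) seeded on Matrigel with CHIR99021, SU5402 and DAPT, dosed 1 h later for 24 h. Viability from Hoechst H-33342 and calcein-AM live staining, high-content imaging; bidirectional fit versus DMSO.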

[16] = UKN5_HCS_SBAD2_neurite_outgrowth: University of Konstanz (UKN) Leist Lab Neurite Outgrowth Assay in human iPSC-derived immature Dorsal Root Ganglia Neurons (UKN5) (AID 2284070); conditions: actives raise or lower the signal
Outline: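 SBAD2 neurons, 24 h compound treatment, calcein-AM neurite area via HCS imaging; DMSO baseline, gain or loss of signal.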

[17] = UKN4_HCS_LUHMES_neurite_outgrowth: University of Konstanz (UKN) Leist Lab Neurite Outgrowth Assay in human LUHMES cells (UKN4) (AID 2284206); conditions: actives raise or lower the signal
Outline: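 2-day-differentiated LUHMES, 24 h cpd exposure, live calcein-AM + H-33342 stain, HCS fluorescence imaging of neurite area; DMSO = baseline, bidirectional fit.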

[18] = CCTE_Mundy_HCI_Cortical_NOG_NeuriteCount: CCTE's Neurite Outgrowth Assay in rat cortical cells for Neurite Count, Mundy Lab (AID 2284212);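 note: cells fixed about two days after chemical exposure began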
Outline: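 Neurite number per cell from high-content imaging of betaIII-tubulin immunostaining, with Hoechst nuclear counterstain.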

[19] = CCTE_Shafer_MEA_acute_AB: CCTE's Alamar Blue Assay for Cytotoxicity in the Neural Acute Assay, Shafer Lab (AID 2284069; active = hit-call score of the fitted dose curve at least 0.9, where 1 is the maximum;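 note: active compounds lower the viability signal compared with DMSO wells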)
Outline: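 Cytotoxicity endpoint for acute MEA exposures of primary rat cortical neurons on day 13 or 15. Resazurin reduction is read fluorescently at 544/590 nm, with DMSO as the negative-control baseline.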

[20] = CCTE_Shafer_MEA_acute_LDH: CCTE's Lactate Dehydrogenase Assay for Cytotoxicity in the Neural Acute Assay, Shafer Lab (AID 2284086; active = hit-call score of the fitted dose curve at least 0.9, where 1 is the maximum;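 note: active means LDH release rises above DMSO vehicle level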)
Outline: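 Released lactate dehydrogenase, read at 490 nm, indicated cytotoxicity after acute 40-min compound treatment of rat cortical neuron networks grown on 48-well MEA plates.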

Measured: AC50

CCCCC(CC)COC(=O)c1ccccc1C(=O)OCC(CC)CCCC (stereo not given)
active: [1] 11.3 µM | [2] 12.4 µM | [3] 1.59 µM and 2.77 µM | [4] 5.5 µM and 7.56 µM | [9] 8.06 µM and 7.58 µM | [10] 3.03 µM | [11] 8.99 µM and 15 µM | [12] 5.47 µM and 3.59 µM | [13] 50 µM
inactive: [1] | [2] | [3] | [4] | [5] | [6] | [7] | [8] | [14]

CCCCNC(=O)n1c(NC(=O)OC)nc2ccccc21
active: [16] 7.98 µM | [4] 15 µM | [5] 10 µM | [17] 7.73 µM | [10] 15 µM | [11] 11.1 µM
inactive: [15] | [2] | [3] | [9] | [18] | [12]

COC(=O)N(OC)c1ccccc1COc1ccn(-c2ccc(Cl)cc2)n1
inactive: [19] | [20]
active: [1] 54.7 nM and 5.99 nM | [2] 120 nM and 25.3 nM | [3] 57.3 nM and 9.62 nM | [4] 161 nM and 10.2 nM | [5] 29.2 µM | [6] 4.1 µM | [7] 1.44 µM | [8] 7.52 µM | [9] 82.3 nM | [10] 0.0563 µM | [18] 0.141 µM | [11] 0.153 µM | [12] 0.0537 µM

CCOC(=O)CC(SP(=S)(OC)OC)C(=O)OCC (stereo not given)
active: [1] 19.9 µM and 24.6 µM | [2] 22.9 µM and 25.1 µM | [3] 7.87 µM and 3.88 µM | [4] 12.7 µM and 22.6 µM | [10] 50 µM | [11] 77.6 µM and 15 µM | [12] 50 µM | [14] 34.8 µM
inactive: [6] | [7] | [8] | [9] | [10] | [12]

C=CCC1=C(C)[C@@H](OC(=O)[C@@H]2[C@@H](C=C(C)C)C2(C)C)CC1=O
inactive: [19] | [20] | [18] | [11]
active: [2] 1.98 µM | [3] 2.61 µM | [9] 20500 nM | [10] 26.6 µM | [12] 22.1 µM

CS/C(C)=N/OC(=O)N(C)SN(C)C(=O)O/N=C(\C)SC
inactive: [19] | [20]
